# From the supplement of paper PMC12067093, “Discovery and optimisation of a covalent ligand for TRIM25 and its application to targeted protein ubiquitination” (Chemical Science, 2025)
# About 21,000 targets were measured; listed, in parts, are those with the largest changes and a random draw of the rest.
# Compound: Cc1cc(ccc1-c1ccccc1)C(=O)N1CCCN(CC1)C(=O)CCl [compound 10]
# Experiment: probe-labelled cysteine peptide fold change vs DMSO (competition) (log2 fold change); higher = less target engagement (more negative = stronger competition)
# Details: THP-1, incubation time: 4 h
# 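Further: competitive profiling in live THP-1 cells: cysteine peptides tagged with an iodoacetamide desthiobiotin (IA-DTB) probe, intensity after compound treatment relative to DMSO-treated cells.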
# UniProt P50502, sequence (P50502 whole entry): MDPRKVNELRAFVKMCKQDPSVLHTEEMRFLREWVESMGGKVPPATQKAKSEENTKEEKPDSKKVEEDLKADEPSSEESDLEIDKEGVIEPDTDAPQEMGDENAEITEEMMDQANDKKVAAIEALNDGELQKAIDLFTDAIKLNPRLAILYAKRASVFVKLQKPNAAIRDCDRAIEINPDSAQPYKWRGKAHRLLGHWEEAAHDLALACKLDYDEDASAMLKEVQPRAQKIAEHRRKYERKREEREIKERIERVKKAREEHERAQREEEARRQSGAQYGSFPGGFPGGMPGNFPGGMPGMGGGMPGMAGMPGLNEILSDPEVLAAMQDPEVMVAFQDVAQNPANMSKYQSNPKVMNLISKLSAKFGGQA
# UniProt Q96SK2, sequence (Q96SK2 whole entry, looked up): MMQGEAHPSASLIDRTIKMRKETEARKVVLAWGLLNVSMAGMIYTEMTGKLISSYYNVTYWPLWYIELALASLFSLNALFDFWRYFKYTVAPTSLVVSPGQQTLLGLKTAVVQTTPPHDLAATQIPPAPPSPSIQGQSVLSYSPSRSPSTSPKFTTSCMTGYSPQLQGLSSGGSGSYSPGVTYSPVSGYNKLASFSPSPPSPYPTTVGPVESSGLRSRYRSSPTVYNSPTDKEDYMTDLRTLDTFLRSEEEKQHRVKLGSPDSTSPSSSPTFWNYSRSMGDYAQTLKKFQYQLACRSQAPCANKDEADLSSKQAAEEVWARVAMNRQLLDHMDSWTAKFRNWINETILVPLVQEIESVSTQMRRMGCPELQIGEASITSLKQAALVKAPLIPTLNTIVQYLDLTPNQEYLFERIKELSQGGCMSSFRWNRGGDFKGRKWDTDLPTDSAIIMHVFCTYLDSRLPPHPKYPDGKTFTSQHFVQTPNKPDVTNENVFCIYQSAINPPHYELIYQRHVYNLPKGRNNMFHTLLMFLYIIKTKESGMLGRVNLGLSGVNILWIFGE
# UniProt P08240, sequence (P08240 whole entry, looked up): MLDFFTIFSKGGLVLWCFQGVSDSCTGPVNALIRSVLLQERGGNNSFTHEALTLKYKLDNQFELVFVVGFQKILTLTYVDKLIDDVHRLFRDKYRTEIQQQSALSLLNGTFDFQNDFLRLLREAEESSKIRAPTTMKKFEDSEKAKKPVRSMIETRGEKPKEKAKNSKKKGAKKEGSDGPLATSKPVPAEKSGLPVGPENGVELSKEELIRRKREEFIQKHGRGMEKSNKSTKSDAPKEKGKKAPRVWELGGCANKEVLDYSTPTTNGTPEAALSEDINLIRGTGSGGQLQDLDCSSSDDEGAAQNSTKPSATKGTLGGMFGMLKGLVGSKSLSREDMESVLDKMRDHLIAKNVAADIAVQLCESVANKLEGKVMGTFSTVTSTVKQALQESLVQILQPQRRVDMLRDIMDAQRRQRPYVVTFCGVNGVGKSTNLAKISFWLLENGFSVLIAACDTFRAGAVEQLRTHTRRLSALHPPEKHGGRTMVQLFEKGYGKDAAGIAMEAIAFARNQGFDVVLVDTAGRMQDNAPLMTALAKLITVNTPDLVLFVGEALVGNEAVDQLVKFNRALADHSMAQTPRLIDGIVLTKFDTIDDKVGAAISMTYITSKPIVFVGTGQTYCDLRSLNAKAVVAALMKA
# UniProt Q9BTW9, sequence (Q9BTW9 whole entry, looked up): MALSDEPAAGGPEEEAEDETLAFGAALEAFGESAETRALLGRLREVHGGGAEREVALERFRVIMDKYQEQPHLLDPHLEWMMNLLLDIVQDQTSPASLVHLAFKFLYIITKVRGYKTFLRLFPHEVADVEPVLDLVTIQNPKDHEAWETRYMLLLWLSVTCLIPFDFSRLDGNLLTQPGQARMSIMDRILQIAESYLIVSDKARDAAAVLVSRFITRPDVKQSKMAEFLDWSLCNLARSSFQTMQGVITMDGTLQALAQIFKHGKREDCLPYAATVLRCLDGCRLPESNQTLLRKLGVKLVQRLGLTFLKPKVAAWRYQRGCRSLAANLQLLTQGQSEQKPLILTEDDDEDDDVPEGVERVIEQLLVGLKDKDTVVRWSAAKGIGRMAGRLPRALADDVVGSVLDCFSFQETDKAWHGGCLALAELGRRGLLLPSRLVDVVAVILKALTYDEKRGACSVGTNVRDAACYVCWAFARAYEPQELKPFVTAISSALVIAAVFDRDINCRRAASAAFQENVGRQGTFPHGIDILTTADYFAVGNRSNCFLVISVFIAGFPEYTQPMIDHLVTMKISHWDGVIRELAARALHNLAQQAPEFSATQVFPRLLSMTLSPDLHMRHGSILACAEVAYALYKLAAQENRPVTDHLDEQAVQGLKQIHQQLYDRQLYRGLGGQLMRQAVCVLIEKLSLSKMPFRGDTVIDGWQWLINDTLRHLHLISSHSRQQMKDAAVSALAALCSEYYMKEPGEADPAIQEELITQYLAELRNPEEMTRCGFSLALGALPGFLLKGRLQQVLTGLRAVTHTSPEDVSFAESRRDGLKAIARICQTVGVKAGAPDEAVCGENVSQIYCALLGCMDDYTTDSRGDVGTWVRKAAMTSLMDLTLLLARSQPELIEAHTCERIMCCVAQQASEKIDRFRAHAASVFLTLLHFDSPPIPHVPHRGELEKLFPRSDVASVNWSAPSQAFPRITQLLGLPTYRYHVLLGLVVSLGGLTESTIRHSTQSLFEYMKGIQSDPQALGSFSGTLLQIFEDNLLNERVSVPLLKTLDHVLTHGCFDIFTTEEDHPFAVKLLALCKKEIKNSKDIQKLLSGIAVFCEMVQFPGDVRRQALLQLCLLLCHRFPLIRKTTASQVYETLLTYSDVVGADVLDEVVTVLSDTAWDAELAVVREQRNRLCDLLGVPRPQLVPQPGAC
# UniProt Q02447, sequence (Q02447 whole entry, looked up): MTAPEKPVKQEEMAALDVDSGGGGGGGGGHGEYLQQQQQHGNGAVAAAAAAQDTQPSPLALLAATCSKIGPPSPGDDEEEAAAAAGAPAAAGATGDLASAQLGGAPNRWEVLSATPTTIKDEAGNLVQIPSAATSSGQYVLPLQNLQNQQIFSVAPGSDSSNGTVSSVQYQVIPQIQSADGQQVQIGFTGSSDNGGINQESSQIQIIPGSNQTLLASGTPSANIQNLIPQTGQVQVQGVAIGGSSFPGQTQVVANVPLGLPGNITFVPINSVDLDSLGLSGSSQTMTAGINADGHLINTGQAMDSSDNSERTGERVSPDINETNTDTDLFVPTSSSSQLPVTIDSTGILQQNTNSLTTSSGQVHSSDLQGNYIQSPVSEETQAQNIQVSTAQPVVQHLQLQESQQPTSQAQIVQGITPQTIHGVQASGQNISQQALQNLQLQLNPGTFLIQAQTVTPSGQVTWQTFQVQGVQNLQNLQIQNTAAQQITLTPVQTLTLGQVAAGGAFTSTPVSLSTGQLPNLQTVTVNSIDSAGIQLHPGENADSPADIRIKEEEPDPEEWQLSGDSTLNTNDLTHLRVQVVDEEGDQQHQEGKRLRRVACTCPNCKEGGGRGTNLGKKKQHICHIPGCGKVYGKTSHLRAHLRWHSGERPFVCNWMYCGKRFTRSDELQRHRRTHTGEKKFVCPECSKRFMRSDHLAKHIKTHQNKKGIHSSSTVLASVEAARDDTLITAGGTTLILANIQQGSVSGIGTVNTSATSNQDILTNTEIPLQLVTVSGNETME
# UniProt Q92973, sequence (Q92973 whole entry, looked up): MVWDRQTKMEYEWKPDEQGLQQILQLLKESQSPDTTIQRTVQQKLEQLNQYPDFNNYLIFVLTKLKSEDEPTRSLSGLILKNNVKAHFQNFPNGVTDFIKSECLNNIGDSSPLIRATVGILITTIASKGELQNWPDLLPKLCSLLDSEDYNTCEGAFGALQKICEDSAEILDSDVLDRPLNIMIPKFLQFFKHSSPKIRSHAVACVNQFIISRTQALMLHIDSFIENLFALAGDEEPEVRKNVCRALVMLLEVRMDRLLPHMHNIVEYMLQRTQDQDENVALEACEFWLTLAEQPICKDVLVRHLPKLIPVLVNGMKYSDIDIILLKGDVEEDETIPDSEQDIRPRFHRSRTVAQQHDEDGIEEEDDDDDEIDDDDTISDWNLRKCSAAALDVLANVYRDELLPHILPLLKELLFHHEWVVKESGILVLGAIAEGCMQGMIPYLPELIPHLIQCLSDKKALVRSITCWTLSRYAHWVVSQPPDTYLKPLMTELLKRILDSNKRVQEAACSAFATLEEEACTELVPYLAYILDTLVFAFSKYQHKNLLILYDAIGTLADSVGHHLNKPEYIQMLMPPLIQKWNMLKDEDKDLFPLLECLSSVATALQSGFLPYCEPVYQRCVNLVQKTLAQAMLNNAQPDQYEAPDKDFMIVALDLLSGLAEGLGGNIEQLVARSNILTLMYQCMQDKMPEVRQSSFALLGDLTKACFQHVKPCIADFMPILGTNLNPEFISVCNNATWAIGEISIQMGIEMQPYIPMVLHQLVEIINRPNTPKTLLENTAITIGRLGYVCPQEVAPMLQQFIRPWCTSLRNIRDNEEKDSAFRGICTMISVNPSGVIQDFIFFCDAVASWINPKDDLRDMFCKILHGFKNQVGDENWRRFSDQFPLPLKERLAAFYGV
# UniProt Q8NE00, sequence (Q8NE00 whole entry): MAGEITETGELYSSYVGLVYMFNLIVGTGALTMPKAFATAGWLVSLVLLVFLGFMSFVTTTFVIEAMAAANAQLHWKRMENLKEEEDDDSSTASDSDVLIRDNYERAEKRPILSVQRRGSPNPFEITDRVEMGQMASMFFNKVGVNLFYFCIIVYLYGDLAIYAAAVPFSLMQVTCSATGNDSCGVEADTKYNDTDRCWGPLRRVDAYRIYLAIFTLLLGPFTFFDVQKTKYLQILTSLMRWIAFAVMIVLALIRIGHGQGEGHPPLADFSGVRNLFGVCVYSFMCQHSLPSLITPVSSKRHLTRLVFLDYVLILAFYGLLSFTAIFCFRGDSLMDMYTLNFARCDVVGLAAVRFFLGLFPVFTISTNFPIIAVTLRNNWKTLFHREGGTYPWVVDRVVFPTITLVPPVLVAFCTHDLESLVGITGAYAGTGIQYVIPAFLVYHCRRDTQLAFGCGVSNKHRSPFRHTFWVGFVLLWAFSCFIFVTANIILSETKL
Target,probe-labelled cysteine peptide fold change (10 µM),probe-labelled cysteine peptide fold change (50 µM)
SPAG5_Q96R06_907_TEQETLLLSTACPPTQEHPLPNDR (UniProt Q96R06),-0.115,0.0555
TIGAR_Q9NQ88_114_EECPVFTPPGGETLDQVK (UniProt Q9NQ88),-0.225,-1.35
SON_P18583-2_2133_DLMANATCFR (UniProt P18583),5.1e-05,-0.396
TNPO1_Q92973_205_SHAVACVNQFIISR (UniProt Q92973),0.172,0.0841
SPATA2_Q9UM82_41_QRPGSDECLR (UniProt Q9UM82),-0.46,-1.35
SP3_Q02447_683_KFVCPECSK (UniProt Q02447),0.188,0.33
SRPRA_P08240_253_VWELGGCANK (UniProt P08240),-0.192,-0.783
TNFAIP2_Q03169_429_ANVIANINNCLSFR (UniProt Q03169),-0.0434,0.184
TMEM104_Q8NE00_455_DTQLAFGCGVSNK (UniProt Q8NE00),-0.127,-0.346
TMEM209_Q96SK2_495_TFTSQHFVQTPNKPDVTNENVFCIYQSAINPPHYELIYQR (UniProt Q96SK2),0.145,0.0358
TBCD_Q9BTW9_1055_TLDHVLTHGCFDIFTTEEDHPFAVK (UniProt Q9BTW9),-0.188,-0.0289
STXBP5_Q5T5C0_933_VISLPTQNCAYK (UniProt Q5T5C0),0.186,0.107
ST13_P50502_209_LLGHWEEAAHDLALACKLDYDEDASAMLK (UniProt P50502),-0.319,-1.1
STAM2_O75886_76_VPHVALQALTLLGACVANCGK (UniProt O75886),-0.0779,0.0749
